# Compound activity (PubChem)
# In the library only some 3.2% were active in any assay of this set; here they are far more common.
# rCAG RNA binder: r(CAG) repeat RNA binding; TO-PRO-1 dye displacement fluorescence; inhibition, % at 3 µM; 1.3% of 370,000 active; AID 651821;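 active means inhibition above the plate cutoff, the mean of all test compounds on that plate plus 3 SD, cut at about 35% in these data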;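 further: higher means more dye released from RNA so lower well fluorescence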
# Pemphigus Ab inh: human desmoglein-3 autoantibody binding inhibition. P32926. DSG3-coupled beads, scFv-anti-DSG3-GFP binding, flow cytometry; hits give low values. binding (percent of control), % at 10 µM. 0.48% of 310,000 active. AID 588358;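 active means binding more than 3 SD below its plate's average and above zero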;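 further: hits lower antibody fragment binding to DSG3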
# MsrA inhibitor: bovine MsrA inhibition; AID 651718; purified bovine MsrA, absorbance read-out; 0.75% of 360,000 active; inhibition, % at 15.5 µM
# bovine MsrA act: activators of bovine methionine sulfoxide reductase A; 0.3% of 360,000 active; activation, % at 10.6 µM; purified bovine MsrA, absorbance read-out; in the data active means activation above about 7.5%
# NadD inh: inhibitors of Staphylococcus aureus NadD. purified NadD enzyme, colorimetric absorbance read-out. inhibition, % at 20 µM. 0.78% of 360,000 active; in the data active means inhibition above about 26%
# DAGLB inhibitor: diacylglycerol lipase beta (human) inhibition; AID 504411; inhibition, % at 5.17 µM; HEK293T DAGLB membrane lysate, EnzChek fluorogenic substrate; 0.059% of 340,000 active; Q8NCG7; in the data active means inhibition above about 34%
# Target sequence (Q8NCG7 whole entry, looked up): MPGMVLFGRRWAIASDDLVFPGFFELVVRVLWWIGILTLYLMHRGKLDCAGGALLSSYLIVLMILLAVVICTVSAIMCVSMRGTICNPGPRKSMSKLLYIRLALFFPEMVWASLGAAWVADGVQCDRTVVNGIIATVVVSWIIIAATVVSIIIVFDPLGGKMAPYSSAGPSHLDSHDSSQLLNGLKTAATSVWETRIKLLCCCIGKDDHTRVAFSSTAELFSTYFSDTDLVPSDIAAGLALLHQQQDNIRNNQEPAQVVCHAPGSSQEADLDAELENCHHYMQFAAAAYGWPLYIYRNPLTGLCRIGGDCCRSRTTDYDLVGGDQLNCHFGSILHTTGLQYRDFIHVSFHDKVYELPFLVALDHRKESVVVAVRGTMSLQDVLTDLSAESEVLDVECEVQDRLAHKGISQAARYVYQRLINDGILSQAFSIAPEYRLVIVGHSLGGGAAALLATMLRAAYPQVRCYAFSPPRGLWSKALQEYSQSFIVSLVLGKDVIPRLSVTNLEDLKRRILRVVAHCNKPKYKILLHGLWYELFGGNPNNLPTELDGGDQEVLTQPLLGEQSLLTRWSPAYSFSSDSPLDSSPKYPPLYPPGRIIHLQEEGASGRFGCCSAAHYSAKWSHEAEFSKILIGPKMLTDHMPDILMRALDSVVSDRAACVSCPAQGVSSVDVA
# MsrA conf: confirmation of bovine MsrA inhibitors | 41% of 2,300 active | purified bovine MsrA, absorbance read-out | AID 651822 | shares compounds with MsrA inhibitor | inhibition, % at 15.5 µM;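 further: coupled to thioredoxin reductase with NADPH and selenocystamine and DMSO as substrate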
# A number is an active result; – = inactive; · = no result shown. Unless noted, no stated cut-off is given here; in the data, active means inhibition above about 4.5%; inactive means the rest.
SMILES,rCAG RNA binder,Pemphigus Ab inh,MsrA inhibitor,bovine MsrA act,NadD inh,DAGLB inhibitor,MsrA conf
Cc1occc1-c1nnc(-c2cc([N+](=O)[O-])cc([N+](=O)[O-])c2)o1,–,·,7.7,–,–,·,–
Cc1ccc(/C=C(\C#N)C(=O)NC(C)C)o1,–,·,6.1,–,–,–,5.0
Cc1[nH]nc2c1C(c1ccsc1)C1=C(CC(C)(C)CC1=O)N2 (stereo unspecified),–,–,4.7,–,–,–,–
COc1ccc(/C(O)=C(\C#N)c2nc3ccccc3n2C)cc1OC,–,–,6.9,–,–,–,6.0
Cc1cc(O)c2c(-c3ccccc3)cc(=O)oc2c1,–,–,8.5,–,–,–,–
O=C(COC(=O)/C=C/c1ccc(Cl)cc1)Nc1ccc2c(c1)OCCO2,–,–,–,–,–,–,·
COc1ccc(CN2C[C@]3(C=C(C)Cn4c(=O)n(-c5ccccc5)c(=O)n43)N(C(=O)OCc3ccccc3)C2=NC(=O)c2ccccc2)c(OC)c1,–,·,·,·,·,·,·
COCCNc1nc2c(c(=O)n(C)c(=O)n2C)n1CCCc1ccccc1,–,–,–,–,–,–,·
Cc1ccc(Cc2c(-c3ccc(Cl)cc3)nc3ccc(Br)cn23)cc1,–,–,–,–,–,–,·
O=C(O)c1cc(O)c2c(c1)C(=O)c1cccc(O)c1C2=O,–,·,4.7,–,–,–,17
COc1ccc(N(CCC#N)C(=O)/C(C#N)=C/c2cccs2)cc1,–,–,5.5,–,–,–,–
COc1ccc(-c2cc(=O)oc3c(C)c(OC(C)C(C)=O)ccc23)cc1 (stereo unspecified),–,–,22,–,–,–,16
CCNc1nc(NCC)nc(N/N=C/c2ccc(N(C)C)cc2)n1,–,–,6.5,–,–,–,4.9
Fc1ccc(-c2n[nH]c(=S)n2/N=C/c2c[nH]c3ccccc23)cc1,–,–,5.3,–,–,–,–
C=CCC[C@@H](CCCCC)OC(=O)/C=C/[C@H](O)[C@@H](O)C[C@H](O)CC=C,–,·,–,–,–,·,·
CC(=O)OCC(O)C1(O)CCC2C3CCC4=CC(=O)CCC4(C)C3C(O)CC21C (stereo unspecified),–,·,–,–,–,·,·
CCOC(=O)[C@]12CCCC=C1N(Cc1ccc(OC)cc1)C(=O)[C@@H]2CC(=O)N1CCN(C(=O)C2CC2)CC1,–,·,·,·,·,·,·
O=C1NC(=S)N/C1=C/c1cc([N+](=O)[O-])ccc1N1CCOCC1,–,·,5.0,–,–,·,–
NS(=O)(=O)c1cc(C(=O)OCC(=O)Nc2ccccc2[N+](=O)[O-])ccc1Cl,–,–,12.5,–,–,–,6.0
O=C(O)/C=C/c1ccc(S(=O)(=O)Nc2ccccc2C(=O)Nc2ccc(F)cc2)cc1,–,–,–,–,–,–,·
CCOC(=O)CSc1nnc(-c2cc(OC)c(OC)c(OC)c2)o1,–,–,–,–,–,–,·
CN(C)/C=C1\N=C(c2cccs2)OC1=O,–,–,7.7,–,–,–,5.5
Cn1ccc(/C=N/N=C2/NC(=O)CS2)n1,–,–,–,–,–,–,·
CC1=C(C(=O)N(C(C)C)C(C)C)CC(CC(=O)NC(c2ccccc2)c2ccccc2)C(=O)N1Cc1ccc(C(C)(C)C)cc1 (stereo unspecified),–,·,–,–,–,·,·
CCCCNC(=O)C[C@H]1C[C@@]2(C(=O)OC)C(=C[C@H](C(C)(C)C)O[C@@H]2C)N(Cc2cccc3ccccc23)C1=O,–,·,·,·,·,·,·
SMILES,rCAG RNA binder,Pemphigus Ab inh,MsrA inhibitor,bovine MsrA act,NadD inh,DAGLB inhibitor,MsrA conf
CCc1cccc(CC)c1NC(=O)C(CC)Sc1nc2ccsc2c(=O)n1CCC(=O)O (stereo unspecified),–,–,–,–,–,–,·
Cc1cc(=O)oc(C)c1C(=O)NCCC(C)C,–,–,5.5,–,–,–,5.0
CCOC(=O)[C@]12CCCC=C1N(CCC1=CCCCC1)C(=O)[C@H](CC(=O)NCC13CC4CC(CC(C4)C1)C3)C2,–,·,–,·,·,·,·
O=C(Nc1cc(Cl)cc(Cl)c1)N[C@@H]1CC[C@@H](CCNS(=O)(=O)c2cccc(F)c2)O[C@@H]1CO,–,·,–,·,·,·,·
CCOC(=O)[C@]12CCC=C1N(Cc1ccc(Cl)cc1Cl)C(=O)[C@H](CC(=O)NCc1ccc(C)o1)C2,–,·,–,–,–,·,·
CCNc1nc(NCC)nc(N/N=C/c2ccc(O)c(O)c2)n1,–,–,–,–,–,–,·
CN1[C@H](Cc2ccccc2)COc2cccc(N3CCCC3)c2S1(=O)=O,–,·,·,·,·,·,·
C=C(C)[C@@H]1CC[C@]2(C(=O)O)CC[C@]3(C)C(CCC4[C@@]5(C)CC[C@H](O)C(C)(C)C5CC[C@]43C)C12 (stereo partly specified),–,–,–,–,–,–,·
O=C1OC(c2ccccc2)=N/C1=C\N1CCCCC1,–,–,5.7,–,–,–,6.9
CCc1ccc(C(=O)NNC(=S)Nc2ccc(S(N)(=O)=O)cc2)s1,–,–,4.9,–,–,–,–
Cc1cc(C)nc(Nc2ncc(O)n2-c2ccc(Br)cc2)n1,–,–,8.1,–,–,–,–
